# According to PubChem BioAssay (NCI):
# This is part of a sample that, as a whole, favours compounds with a hit. Of some 83,000 tested, about 20% had one in any assay.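 Values shown are percent growth following 48 h exposure of cells in 96-well plates to a single concentration of compound; below 10 was considered active.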 Calls of active or inactive are those of the source.
# Tested on: HL-60(TB) leukemia
# Experiment: NCI-60 one-dose screen, 48 h (100 = growth as untreated, 0 = no growth, -100 = all killed)
# Conditions: 10 µM unless noted
row,Compound,growth
1,Nc1nc(N(Cc2ccccc2)c2ccccc2)c2cn[nH]c2n1,32.8% (inactive)
2,CCOc1nc(-c2ccccc2)cc2c(O)c(C(=O)n3nc(C)cc3C)[nH]c(=O)c12,103% (inactive)
3,FCOC(C(F)(F)F)C(F)(F)F,96.1% (inactive)
4,O=[N+]([O-])c1ccc(SSc2ccc([N+](=O)[O-])cc2Cl)c(Cl)c1,92.5% (inactive)
5,COc1cc2c(cc1O)CC[C@@H]1C2CC[C@@]2(C)C1CC[C@@H]2O (stereo partly drawn),-3.13% (active)
6,COc1ccc(-c2csc(NC(=O)c3cc(OC)c(OC)c(OC)c3)n2)cc1,102% (inactive)
7,CC1(C)CC(=O)CC2(C1)N=C(N)Nc1nc3ccccc3n12 (stereo not drawn),92.5% (inactive)
8,COc1cc(-c2nc3sccn3c2-c2ccnc(NCCNS(=O)(=O)c3ccc(Cl)cc3)n2)ccc1F,9.59% (active)
9,CS(=O)(=O)c1ccc(C(=O)N/N=C/c2ccccc2Cl)cc1,52.3% (inactive)
10,CN1NC(c2ccccc2)NN(C)C1=O,105% (inactive)
11,CCOC(=O)c1cnc2c(cnn2CC)c1NN=C(C)C,74.4% (inactive)
12,O=S(=O)(NCl)c1ccccc1,99.8% (inactive)
13,COc1ccccc1/C=C/C(=O)Nc1ccc(F)cc1,86.3% (inactive)
